Test [1] has as its target Albumin (Bos taurus) (UniProt P02769). Nature of the test: bovine serum albumin binders on microarray, profiling panel, artefact control for SMM control protein annotation, biochemical, small-molecule microarray, Alexa647 label, 635/667 nm fluorescence (AID 1118).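 Further: score merges 667 nm emission intensity and signal-to-noise per printed compound spot.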 Particulars: BSA-A647 binding, fluorescence 635 nm, higher = more signal.
Test [2] is described as follows: small-molecule microarray binders of probe aXIP, primary screen, biochemical, NeuroSMM set, 635/667 nm fluorescence (AID 1119).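 Further: probe is the protein aXip251-270 applied at 1 µg/mL to compound-printed slides; binding of probe to printed compounds measured as 667 nm fluorescence plus signal to noise.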 As to conditions: higher = more signal, called active from +8 up or from −8 down.
Test [3] is described as follows: small-molecule binders of probe aNOTCH3, primary screen, biochemical, small-molecule microarray, 635/667 nm fluorescence (AID 1120).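 Further: probe is a biotin-tagged antibody raised against NOTCH3 rather than NOTCH3 protein; score merges spot fluorescence near 667 nm with spot signal to noise.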 As to conditions: higher = more signal.
A short description of test [4]: small-molecule binders of probe aNOTCH2, primary screen, biochemical, small-molecule microarray, 635/667 nm fluorescence (AID 1121).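 Further: score merges feature fluorescence read at 667 nm with its signal to noise.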 Particulars: higher = more signal.
Test [5] deals with Carbonic anhydrase 2 (Homo sapiens) (UniProt P00918). Nature of the test: CAII small-molecule binders, profiling panel, biochemical, small-molecule microarray, Alexa647-labelled CAII (AID 1122). As to conditions: CAII-A647 binding fluorescence, higher = more signal.
The nature of test [6]: COS7 lysate on small-molecule microarray, probe aHis, 635 nm (AID 1123).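 Further: z-score combines 667nm fluorescence intensity with signal-to-noise per printed compound spot.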 As to conditions: COS7 cell lysate, fluorescence, higher = more signal.
Test [7] can be described thus: compound binding in COS7 lysate, probe aLAP1, primary screen, cell lysate, small-molecule microarray (AID 1124).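 Further: lysate comes from COS7 cells expressing LAP1 and is applied at 0.3 µg/mL; score merges spot fluorescence near 667 nm with signal-to-noise over triplicate slides.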 As to conditions: probe aLAP1, fluorescence, higher = more signal.
The test system of test [8] is Sam68 (KHDRBS1). Kind of test: Sam68 small-molecule binders, primary screen, biochemical, small-molecule microarray, 635 nm fluorescence (AID 1125).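 Further: score merges 667 nm channel intensity with signal to noise over triplicate slides.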 As to conditions: small-molecule microarray binding, higher = more signal.
In test [9] the test system is Chordin-like protein 2 (CHRDL2). Kind of test: CHRDL2 small-molecule binders, primary screen, biochemical, small-molecule microarray, 635 nm fluorescence (AID 1126).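 Further: printed compound slides probed with Chrdl2 protein at 4 µg/mL for 1 h at 4 C; score merges 667 nm emission intensity with signal to noise over three replicate slides.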 As to conditions: small-molecule microarray binding, fluorescence 635 nm; higher = more signal.
Test [10] concerns the target Concanavalin-A (Canavalia ensiformis) (UniProt P02866). Nature of the test: ConA small-molecule binders, primary screen, artefact control for SMM control protein annotation, biochemical, small-molecule microarray, Alexa647 label, 635 nm (AID 1127).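 Further: z combines 667 nm emission intensity with signal-to-noise across three replicate slides.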 As to conditions: ConA-A647 binding fluorescence, higher = more signal.
Test [11] can be described thus: anti-His antibody binders, primary screen, artefact control for SMM control protein annotation, biochemical, small-molecule microarray, 635 nm fluorescence (AID 1128).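 Further: score merges feature fluorescence with signal-to-noise for each printed compound spot.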 Particulars: anti-His Alexa647 antibody binding, higher = more signal.
Test [12] has as its system Human papillomavirus type 1a E7 protein (residues 1-88). Kind of test: HPV1a E7 small-molecule binders, primary screen, biochemical, small-molecule microarray, residues 1-88, 635 nm (AID 1129). As to conditions: small-molecule microarray binding, fluorescence 635 nm; higher = more signal.
In test [13] the target is Focal adhesion kinase 1 (Homo sapiens) (UniProt Q05397). Kind of test: small-molecule microarray binders of FAK, primary screen, biochemical, 635/667 nm fluorescence, BSA, DTT (AID 1130).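 Further: composite of spot emission at 667 nm and signal to noise over triplicate slides.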 As to conditions: PTK2 binding, 635 nm fluorescence, higher = more signal.
Test [14] deals with Fibrinogen (Alexa647-labelled). Kind of test: fibrinogen binders on compound microarrays, profiling panel, artefact control for SMM control-protein annotation, biochemical, small-molecule microarray, 635/667 nm fluorescence (AID 1131).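 Further: z-score merges 667 nm fluorescence with per-spot signal-to-noise over triplicate slides.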 Particulars: fibrinogen-A647 binding fluorescence, higher = more signal.
Test [15] concerns the target Follistatin (Homo sapiens) (UniProt P19883). Kind of test: follistatin binders on small-molecule microarrays, primary screen, biochemical, small-molecule microarray, 635/667 nm fluorescence (AID 1132). As to conditions: FST binding, 635 nm fluorescence, higher = more signal.
Test [16] deals with Fibroblast growth factor 2 (Homo sapiens) (UniProt P09038). Nature of the test: FGF2 binders on small-molecule microarrays, primary screen, biochemical, small-molecule microarray, 635/667 nm fluorescence (AID 1133). Particulars: small-molecule microarray binding, FGF2, fluorescence 635/667; higher = more signal.
A short description of test [17]: mitochondrial membrane potential change in A549 cells, profiling panel, cell-based, JC-1 fluorescence, basal, 24 h, 100 nL (AID 1138).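 Further: A549 lung adenocarcinoma cells under basal conditions with no added stimulus; test concentration not given here.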 Particulars: higher = more signal.
Test [18] concerns Lefty1. Kind of test: Lefty1 binders on small-molecule microarrays, primary screen, biochemical, small-molecule microarray, 635/667 nm fluorescence (AID 1139). As to conditions: small-molecule microarray binding, fluorescence 635/667; higher = more signal.
Test [19] concerns wheat germ agglutinin (Triticum aestivum), Alexa647-labelled. Kind of test: wheat germ agglutinin binders on compound microarrays, profiling panel, artefact control for SMM control-protein annotation, biochemical, small-molecule microarray, 635/667 nm fluorescence (AID 1140).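 Further: score merges 667 nm feature emission with signal to noise over triplicate slides.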 Particulars: WGA-A647 binding, 635 nm fluorescence, higher = more signal.
The target in test [20] is Luciferin 4-monooxygenase (Photinus pyralis) (UniProt P08659). Kind of test: firefly luciferase enzyme inhibitors, primary screen, biochemical, luminescence, purified enzyme, 2006 set (AID 1141).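 Further: cell-free assay with purified firefly luciferase at 100 ng per well in PBS; test concentration not given here.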 As to conditions: SteadyGlo luminescence, 30 min, higher = more signal, called active from +8 up or from −8 down.

The source made the active and inactive calls.

These results are taken from PubChem BioAssay.

Chain of Concanavalin-A (Canavalia ensiformis) (P02866 whole entry, looked up): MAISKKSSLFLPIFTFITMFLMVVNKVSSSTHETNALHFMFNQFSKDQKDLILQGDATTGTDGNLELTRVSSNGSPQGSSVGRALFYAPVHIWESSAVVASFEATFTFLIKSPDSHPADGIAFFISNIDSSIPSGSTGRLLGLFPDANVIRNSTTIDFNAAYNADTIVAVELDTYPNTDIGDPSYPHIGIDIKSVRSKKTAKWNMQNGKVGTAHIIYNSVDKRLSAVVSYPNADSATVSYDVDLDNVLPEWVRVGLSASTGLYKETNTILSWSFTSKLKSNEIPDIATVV
Chain of Albumin (Bos taurus) (P02769 whole entry, looked up): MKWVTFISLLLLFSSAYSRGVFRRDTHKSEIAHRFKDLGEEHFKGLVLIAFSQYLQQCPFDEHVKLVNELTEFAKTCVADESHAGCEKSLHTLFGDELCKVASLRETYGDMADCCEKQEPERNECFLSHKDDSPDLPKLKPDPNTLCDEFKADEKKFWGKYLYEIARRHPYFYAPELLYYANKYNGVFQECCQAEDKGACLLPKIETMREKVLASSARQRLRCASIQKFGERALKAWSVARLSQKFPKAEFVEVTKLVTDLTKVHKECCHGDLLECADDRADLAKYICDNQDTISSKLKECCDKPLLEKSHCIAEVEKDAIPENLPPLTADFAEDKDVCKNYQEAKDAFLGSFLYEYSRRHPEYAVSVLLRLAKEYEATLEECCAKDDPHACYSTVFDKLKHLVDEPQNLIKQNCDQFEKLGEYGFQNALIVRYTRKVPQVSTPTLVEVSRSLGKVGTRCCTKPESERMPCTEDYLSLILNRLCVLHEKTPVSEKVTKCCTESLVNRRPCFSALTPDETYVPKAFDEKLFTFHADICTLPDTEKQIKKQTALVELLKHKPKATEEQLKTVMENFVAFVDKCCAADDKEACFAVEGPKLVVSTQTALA
Chain of Focal adhesion kinase 1 (Homo sapiens) (Q05397 whole entry, looked up): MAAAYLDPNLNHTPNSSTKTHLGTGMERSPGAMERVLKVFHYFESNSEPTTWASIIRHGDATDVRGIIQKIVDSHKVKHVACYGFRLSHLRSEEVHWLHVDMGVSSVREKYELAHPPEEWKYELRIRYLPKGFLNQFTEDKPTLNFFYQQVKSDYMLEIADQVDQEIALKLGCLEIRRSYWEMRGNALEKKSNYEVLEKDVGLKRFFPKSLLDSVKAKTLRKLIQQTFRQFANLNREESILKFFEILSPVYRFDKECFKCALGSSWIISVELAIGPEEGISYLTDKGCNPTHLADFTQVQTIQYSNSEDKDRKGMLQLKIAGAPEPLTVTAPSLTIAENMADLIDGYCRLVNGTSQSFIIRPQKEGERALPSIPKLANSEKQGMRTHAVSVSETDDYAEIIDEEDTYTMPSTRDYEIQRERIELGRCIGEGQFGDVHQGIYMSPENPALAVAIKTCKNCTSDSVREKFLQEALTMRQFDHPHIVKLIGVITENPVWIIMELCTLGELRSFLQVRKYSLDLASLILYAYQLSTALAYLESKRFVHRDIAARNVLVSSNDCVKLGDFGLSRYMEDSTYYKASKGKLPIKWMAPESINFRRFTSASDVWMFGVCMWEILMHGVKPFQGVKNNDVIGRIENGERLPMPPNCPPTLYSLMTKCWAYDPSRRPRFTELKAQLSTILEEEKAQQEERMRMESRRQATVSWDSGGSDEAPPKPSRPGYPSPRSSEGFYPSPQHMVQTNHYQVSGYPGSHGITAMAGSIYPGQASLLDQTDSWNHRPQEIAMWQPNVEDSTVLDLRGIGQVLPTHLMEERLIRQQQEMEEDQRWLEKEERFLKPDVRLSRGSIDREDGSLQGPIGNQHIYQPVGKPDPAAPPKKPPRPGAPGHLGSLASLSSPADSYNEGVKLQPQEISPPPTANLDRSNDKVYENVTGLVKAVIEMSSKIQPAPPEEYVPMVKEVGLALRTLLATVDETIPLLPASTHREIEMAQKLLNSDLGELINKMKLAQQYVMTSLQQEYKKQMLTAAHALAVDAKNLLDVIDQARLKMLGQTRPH
Chain of Follistatin (Homo sapiens) (P19883 whole entry, looked up): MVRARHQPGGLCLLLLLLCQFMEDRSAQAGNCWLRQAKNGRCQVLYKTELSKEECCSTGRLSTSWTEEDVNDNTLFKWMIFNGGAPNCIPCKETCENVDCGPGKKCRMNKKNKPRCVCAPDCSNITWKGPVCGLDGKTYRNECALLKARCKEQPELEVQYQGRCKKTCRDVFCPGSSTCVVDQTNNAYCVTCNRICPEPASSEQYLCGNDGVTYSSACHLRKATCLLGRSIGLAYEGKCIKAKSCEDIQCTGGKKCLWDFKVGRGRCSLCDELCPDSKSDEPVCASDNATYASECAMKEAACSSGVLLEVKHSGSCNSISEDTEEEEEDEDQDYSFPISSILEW
Chain of Luciferin 4-monooxygenase (Photinus pyralis) (P08659 whole entry, looked up): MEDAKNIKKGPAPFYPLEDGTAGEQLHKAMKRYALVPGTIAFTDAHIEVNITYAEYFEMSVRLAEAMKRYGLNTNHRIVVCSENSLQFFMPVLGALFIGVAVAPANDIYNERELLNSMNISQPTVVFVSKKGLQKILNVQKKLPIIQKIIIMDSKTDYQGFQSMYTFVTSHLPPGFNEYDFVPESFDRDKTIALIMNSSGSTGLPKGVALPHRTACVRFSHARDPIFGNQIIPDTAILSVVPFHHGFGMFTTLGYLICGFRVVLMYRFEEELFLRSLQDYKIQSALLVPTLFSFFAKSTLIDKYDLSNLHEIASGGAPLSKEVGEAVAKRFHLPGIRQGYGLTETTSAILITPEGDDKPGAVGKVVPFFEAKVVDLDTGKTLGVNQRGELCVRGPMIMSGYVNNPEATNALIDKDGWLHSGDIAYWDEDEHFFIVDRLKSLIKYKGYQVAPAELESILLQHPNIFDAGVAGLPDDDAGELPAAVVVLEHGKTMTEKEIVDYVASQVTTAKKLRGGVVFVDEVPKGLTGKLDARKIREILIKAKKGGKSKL
Chain of Fibroblast growth factor 2 (Homo sapiens) (P09038 whole entry, looked up): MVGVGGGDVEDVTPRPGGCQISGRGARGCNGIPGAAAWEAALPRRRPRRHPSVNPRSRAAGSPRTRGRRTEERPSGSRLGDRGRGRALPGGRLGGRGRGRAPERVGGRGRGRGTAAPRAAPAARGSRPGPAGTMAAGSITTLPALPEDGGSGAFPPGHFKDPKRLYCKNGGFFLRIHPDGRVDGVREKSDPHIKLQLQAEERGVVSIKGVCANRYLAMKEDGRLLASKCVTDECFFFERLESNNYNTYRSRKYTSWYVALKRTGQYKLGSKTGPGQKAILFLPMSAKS

For `C=CCC(OC(C)=O)[C@@H]1[C@@H](N(Cc2cc3ccccc3o2)C(=O)Cc2ccc(F)cc2)c2cc(OCCCO)ccc2N1C(=O)Cc1ccc(OC)cc1` (stereo not given in full), the composite z-score is 0.323 in [1]; -0.0932 in [3]; -0.178 in test [4]; -0.446 in [5]; -0.372 in [6]; -0.374 in [7]. In addition, the composite z-score in test [8] was -0.243; in test [9], 0.448; in test [10] it was -0.437; in test [11], -0.419; in test [12] it was -1.14; in test [13], -0.0602. The composite z-score was 0.0188 in test [14]; 0.354 in test [15]; -0.271 in test [16]; 0.158 in test [18]; 0.0264 in test [19]. Also, in test [2], the composite Z-score is -0.353 (inactive). For the same molecule, the z-score is 0.919 in test [17] and -0.188 (inactive) in test [20].
For `CN1C(=O)C2C(C1=O)C1C=C(CCCO)C2C(c2ccc(CN3CCCC3)cc2)N1C` (stereo not given), the composite z-score was -0.356 in test [1]; -0.068 in test [3]; -0.0907 in test [4]; -0.221 in [5]; -0.377 in [6]; 0.0357 in test [7]. Further, the composite z-score is 0.239 in test [8]; 0.0976 in [9]; -0.56 in test [10]; -0.0122 in [11]; -0.329 in test [12]; 0.0551 in test [13]. Moreover, the composite z-score is -1.58 in [14]; -0.227 in [15]; -0.052 in test [16]; -0.0306 in [18]; -0.236 in test [19]. Further, the composite Z-score in test [2] is -0.816 (inactive). The z-score in [17] is -1.01; in test [20] it was 0.53 (inactive).
On to `CC(CCN1CCc2nc(-c3ccccc3)c(-c3ccccc3)cc2C1)=NO[C@H](C)c1cn([C@@H]2COC[C@H]2O)nn1`, for which the composite z-score in [1] is 0.156; in test [3] it was 0.0864; in [4] it was -0.117; in [5], -0.089; in test [6] it was 0.507; in test [7] it was 0.222. The composite z-score was 1.31 in [8]; 0.0957 in test [9]; -0.411 in test [10]; 0.124 in test [11]; 0.915 in [12]; 0.0127 in [13]. For the same molecule, the composite z-score worked out at 0.717 in test [14]; 0.438 in test [15]; 0.0208 in test [16]; 0.712 in test [18]; 0.224 in test [19]. Moreover, the composite Z-score in [2] is -0.0135 (inactive). For the same molecule, the values for the z-score in [17] and in [20] were 1.17 and -0.475 (inactive), respectively.
With `CO[C@@H]1COC(=O)CCC[C@@H](C)[C@H](OC)COC(=O)CCC[C@H]1C`, the composite z-score in test [1] is -0.27; in [3], -0.0967; in [4], -0.0907; in [5] it was -0.277; in test [6], -0.307; in test [7] it was -0.0693. Moreover, the composite z-score in [8] was -0.12; in test [9] it was 0.777; in test [10] it was -0.302; in test [11], 0.463; in [12], 0.077; in test [13], -0.217. Further, the composite z-score in [14] was -0.0557; in test [15] it was 0.513; in [16], 0.685; in test [18], 0.958; in [19], -0.261. In test [2], the composite Z-score was 0.231 (inactive). The z-score in test [17] was -0.598; in [20], 1.17 (inactive).
As for `CO[C@H]([C@@H](C)[C@H](OC)c1ccccc1)[C@H](C)[C@@H](OC)[C@H](C)C(C)=O`, the composite z-score in [1] is -0.529; in test [3] it was -0.13; in test [4], -0.0551; in [5] it was -0.505; in [6] it was -0.74; in test [7], -0.32. Moreover, the composite z-score in [8] is -1.24; in test [9], -0.326; in test [10], -2.34; in test [11] it was 1; in test [12] it was -0.744; in [13] it was 0.27. Further, the composite z-score was -0.464 in test [14]; -0.304 in test [15]; 0.0135 in test [16]; 0.128 in test [18]; -0.496 in test [19]. The composite Z-score in test [2] was 0.837 (inactive). Moreover, the results for the z-score in test [17] and in test [20] were 1.1 and -1.87 (inactive), respectively.
